HT1080-NT tox – kills 2HG-producing HT-1080-NT fibrosarcoma cells; HT-1080-NT fibrosarcoma viability, CellTiter-Glo ATP luminescence, 48 h; Potency, µM (titrated, usually from 46.1 µM), inactives show at the top dose activity, negative = less viability, hits mostly cytotoxic; actives 1.6% (n = 360,000); AID 686970;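 note: NT is the 2HG producing partner of a matched IDH1 knockdown line; 0% = DMSO-treated cells and -100% = media-only wells without cells; nearly all actives have a fitted effect of over 55% in size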
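Luminescent CellTiter-Glo readout after 48 hours of compound exposure at 37 degrees C defined viability of HT-1080-NT cells. Activity was normalized to DMSO wells and cell-free media wells; concentration-response curves were fitted and assigned curve classes.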
HT1080 IDH1KD tx – kills HT-1080 cells with IDH1 knockdown. Potency, µM (titrated, usually from 46.1 µM), inactives show at the top dose activity, negative = toxicity, most hits filed as cytotoxic. HT-1080 IDH1 knockdown viability, ATP luminescence, 48 h. actives 2% (n = 360,000);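 note: 0% = DMSO wells and -100% = cell-free medium wells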
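Viability of IDH1-knockdown HT-1080 fibrosarcoma cells was assessed by CellTiter-Glo after 48 h at 37 °C with titrated compound; concentration-effect curves were classified by fit quality and response size.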
KB-3-1 tox – kills parental KB-3-1 adenocarcinoma cells. AID 1347075. Potency, µM (titrated, usually from 46.1 µM), hits mostly cytotoxic. KB-3-1 viability, CellTiter-Glo ATP luminescence, 72 h. actives 1.4% (n = 400,000); note: nearly all actives have a fitted effect of over 60% in size
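KB-3-1 parental drug-naive adenocarcinoma cells in DMEM/10% FBS, incubated 72 h at 37 C with pin-transferred compounds across a concentration series. Viability by CellTiter-Glo luminescence; concentration-response curves fitted after normalization.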
KB-V1 cytotox – KB-V1 MDR subline cytotoxicity; KB-V1 MDR cells viability, CellTiter-Glo, 72 h; Potency, µM (titrated, usually from 46.1 µM), actives largely listed as cytotoxic; actives 3.4% (n = 400,000); AID 1347076; note: nearly all actives have a fitted effect of over 60% in size
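Luminescent ATP read-out (CellTiter-Glo, 10 min) measures survival of drug-selected KB-V1 MDR cells after 72 h, 37 degrees C compound exposure. Medium: phenol-red-free DMEM, 10% FBS. Values from fitted concentration-response curves.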
DT40 TDP1 no CPT – qHTS for Inhibitors of human tyrosyl-DNA phosphodiesterase 1 (TDP1): qHTS in cells in absence of CPT. Potency, µM (series often up to 46.2 µM), for the others: at the top dose activity change, negative = growth inhibition, most hits filed as inhibitors. DT40 Tdp1-/- hTDP1 cells, no CPT, ATP luminescence, 48 h. actives 15% (n = 420,000). AID 686978, 2013; note: nearly all actives have a fitted effect of over 55% in size
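Chicken DT40 Tdp1-/- cells complemented with human TDP1, screened without camptothecin (DMSO vehicle only), 400 cells/well. Compounds pin-transferred, cells incubated at 37 °C for at least 48 hr. Growth read as ATP-dependent luminescence (CellTiter-Glo, 30 min at RT).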
TDP1 cell CPT – growth inhibition of DT40 Tdp1-/-;hTDP1 cells with camptothecin (screen for TDP1 inhibitors). Potency, µM (doses to about 46.2 µM), for inactives: at the top dose activity change, negative = growth inhibition, most hits filed as inhibitors. AID 686979. actives 12% (n = 420,000). chicken DT40 Tdp1-/-;hTDP1 cells + 20 nM CPT, ATP luminescence, 48 h; note: nearly all actives have a fitted effect of over 55% in size
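Chicken DT40 Tdp1-/- cells stably complemented with human TDP1 were seeded at 400 cells/well in medium containing 20 nM camptothecin, exposed to pin-transferred compounds, and grown at 37 °C for at least 48 hr. Viability was read as ATP luminescence.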
Active calls of the source: *; [ ] = another dose, or the depositor's remark. This is a sample that favours compounds with a hit; in the whole collection about 19% have one here. Calls come from the whole dose curve; as a rule, active = well fitted curve in the direction sought with a large enough effect; inconclusive = small, poorly fitted or top-dose-only effect, or another doubt; inactive = no such curve, though single readings can be large; an effect the other way counts as inactive or inconclusive. Unless noted, % is set by controls: 0 for no effect and ±100 for the full control effect; potency is the fitted concentration of half-maximal effect.

COC(=O)c1ccc(Cl)c(NS(=O)(=O)c2ccc3c(c2)OCCO3)c1 was read as HT1080-NT tox inconclusive, HT1080 IDH1KD tx 4.61µM*, KB-3-1 tox 5.8µM*, KB-V1 cytotox 9.2µM*, DT40 TDP1 no CPT 4.11µM* and TDP1 cell CPT 5.17µM*.
Screening Cc1[nH]c2ccccc2c1C(=O)CCl returned HT1080-NT tox inconclusive, HT1080 IDH1KD tx inconclusive, KB-3-1 tox inactive, KB-V1 cytotox inconclusive, DT40 TDP1 no CPT 3.66µM* and TDP1 cell CPT 2.59µM*.
Screening COc1ccc(C(=O)N2CCC3(CC2)CN(CC(C)C)C3)cc1 returned DT40 TDP1 no CPT -7.3% and TDP1 cell CPT 6.1%.
`Cc1cc(C)c(NC(=O)c2ccccc2CCc2ccccc2)c(C)c1` gave HT1080-NT tox -2.7%, HT1080 IDH1KD tx inconclusive, KB-3-1 tox inactive, KB-V1 cytotox inactive, DT40 TDP1 no CPT inconclusive and TDP1 cell CPT 18.4µM*.
Screening COc1ccccc1CN(C)C(=O)c1ccc(COc2ccccc2)cc1 returned HT1080-NT tox -8.2%, HT1080 IDH1KD tx -18.2%, KB-3-1 tox inactive, KB-V1 cytotox inactive, DT40 TDP1 no CPT inconclusive and TDP1 cell CPT 16.4µM*.
For Cc1ccc(C(=O)c2oc3ccccc3c2N)cc1 the results were HT1080-NT tox inconclusive, HT1080 IDH1KD tx -23.7%, KB-3-1 tox inactive, KB-V1 cytotox inactive, DT40 TDP1 no CPT inconclusive and TDP1 cell CPT 16.4µM*.
Screening COCCn1c(=O)c(-c2ccc(Cl)cc2)nc2cncnc21 returned DT40 TDP1 no CPT -22.8% and TDP1 cell CPT -1.3%.
For COc1ccc(-c2nc(C(=O)Nc3ccc(C(C)=O)cc3)nn2-c2cccc(Cl)c2)cc1 the results were KB-3-1 tox inactive, KB-V1 cytotox inactive, DT40 TDP1 no CPT inconclusive and TDP1 cell CPT inconclusive.
Screening CCN(CC)S(=O)(=O)c1ccc(OCCNS(C)(=O)=O)cc1 returned HT1080-NT tox 0.5%, HT1080 IDH1KD tx -9.6%, KB-3-1 tox inactive, KB-V1 cytotox inactive, DT40 TDP1 no CPT 16.4µM* and TDP1 cell CPT 6.51µM*.
Screening COc1ccccc1NS(=O)(=O)c1cccc(NC(=O)Cc2cccs2)c1 returned HT1080-NT tox 0.6%, HT1080 IDH1KD tx -1.7%, KB-3-1 tox inactive, KB-V1 cytotox inconclusive, DT40 TDP1 no CPT 25.9µM* and TDP1 cell CPT inconclusive.
`CNc1nc(-c2ccc3c(c2)CCN3C(=O)c2cccc(F)c2)cs1` gave HT1080-NT tox inconclusive, HT1080 IDH1KD tx inconclusive, KB-3-1 tox 14.6µM*, KB-V1 cytotox inactive, DT40 TDP1 no CPT 20.6µM* and TDP1 cell CPT 23.1µM*.
`Cc1ccccc1OCC(=O)NCC(=O)OCc1cccc2ccccc12` gave KB-3-1 tox inconclusive, KB-V1 cytotox inconclusive, DT40 TDP1 no CPT -0.1% and TDP1 cell CPT -13.5%.
`Cc1ccc(NC(=O)Cc2nc(CN(C)CC(=O)Nc3ccc(C)cc3)cs2)cc1` gave HT1080-NT tox -18.7%[9.24 µM], HT1080 IDH1KD tx -1.2%, KB-3-1 tox inactive, KB-V1 cytotox inactive, DT40 TDP1 no CPT 0.7% and TDP1 cell CPT -5.6%.

Bioassay records from PubChem BioAssay.
